AID504770 – E. coli YBA685 growth inhibition, screen for V. cholerae RctB inhibitors. E. coli YBA685 rctB-dependent plasmid, OD600 growth, 3 h; hits give low values. z-score (concentration not given with the values). 130,000 compounds, 0.27% hits; in the data active = z-score below about -2, passing the limit was not always enough
MenB inh – Mtb MenB enzyme inhibition; P9WNP5; inhibition, % (concentration not given with the values); AID 540299; 100,000 compounds, 0.43% hits; MenB enzyme assay, absorbance read-out; in the data active = inhibition above about 21%, passing the limit was not always enough
PV pol inh – poliovirus RNA polymerase inhibition. poliovirus polymerase elongation, fluorescence polarization; hits give low values. % elongation, % (compound at 16.7 µg/mL). P03300. AID 588519. 150,000 compounds, 0.66% hits; in the data active = % elongation below about 90%
Mtb MbtI inh – blocks the Mycobacterium tuberculosis siderophore enzyme MbtI; P9WFX0; purified MbtI enzyme, fluorescence intensity read-out; inhibition, % (concentration not given with the values); 100,000 compounds, 0.89% hits; in the data active = inhibition mostly above about 56%, no sharp cut-off; inactive = mostly below about 77%
Target sequence (P9WFX0 whole entry, looked up): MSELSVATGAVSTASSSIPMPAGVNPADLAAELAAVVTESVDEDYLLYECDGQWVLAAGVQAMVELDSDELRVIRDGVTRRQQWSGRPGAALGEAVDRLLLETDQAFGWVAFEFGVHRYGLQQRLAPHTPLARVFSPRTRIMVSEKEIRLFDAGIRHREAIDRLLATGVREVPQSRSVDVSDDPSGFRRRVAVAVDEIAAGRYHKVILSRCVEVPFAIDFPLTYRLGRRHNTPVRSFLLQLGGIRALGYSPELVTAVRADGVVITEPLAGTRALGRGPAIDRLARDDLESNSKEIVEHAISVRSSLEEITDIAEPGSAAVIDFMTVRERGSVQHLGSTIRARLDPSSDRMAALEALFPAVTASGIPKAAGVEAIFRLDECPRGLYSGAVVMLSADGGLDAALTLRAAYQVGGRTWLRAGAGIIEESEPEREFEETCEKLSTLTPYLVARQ
The depositor's hits bear a star; i = inactive; x = not tested or not shown; ! = not confirmed by another sample. Sampled rows, rich in hits. Any-hit rate of the full collection: about 1.4%.

SMILES	AID504770	MenB inh	PV pol inh	Mtb MbtI inh
Cc1occc1C(=O)NCc1ccccc1	-0.15	56*	100	1
O=C1C=CC(=O)N1CC1CCCO1 (stereo unspecified)	-0.55	x	100	62*
CCN(CC)C(=O)c1cc(-c2ccccc2)on1	0	34*	102	7
CC(=O)Nc1nonc1NC(=O)CSc1ncccn1	-0.5	-8	106	x
CN1CCN(c2ccc(Nc3ccnc4cc(Cl)ccc34)cc2Cl)CC1	-0.25	0	89*	x
CC1CCCC(C)N1C(=O)c1ccccc1NS(=O)(=O)c1ccc(F)cc1 (stereo unspecified)	-0.05	x	101	-6
COc1cc(/C=C2/SC(=S)N(NC(C)=O)C2=O)ccc1O	-0.2	i	155	x
COc1ccccc1CNC(=O)c1ccccn1	0.95	-34	102	-3
CC(C)C(C)(C#N)NC(=O)CSc1nncn1C (stereo unspecified)	0.25	-9	110	-5
COc1cccc(NC(=O)N2CCC(CN3CCCCCC3)CC2)c1	0.45	-14	103	13
CCS(=O)(=O)c1ccc2oc(Nc3ccc(C(C)C)cc3)nc2c1	0.6	-20	70*	65
O=C1OC2(O)c3ccccc3C(=O)N2c2ccccc21 (stereo unspecified)	0.6	-4	104	6
O=C(CCN1C(=O)c2ccccc2C1=O)OCc1ccco1	-0.5	1	90*	0
NC(=S)c1ccccc1N	0.65	-14	55*	41
CN(C)c1ccc(NC(=S)N=P(c2ccncc2)(N(C)C)N(C)C)cc1	1.4	-32	101	81*
S=c1[nH]c2ccccc2n1CCOc1ccccc1	0.2	-72	99	95*
Cc1nc2cccnc2n1CCNC(=O)Nc1cccc2ccccc12	0.9	27*	101	39
N#Cc1c(N2CCCC(O)C2)nc(N)c2c(N)nc3c(c12)CC(=O)N3C12CC3CC(CC(C3)C1)C2 (stereo unspecified)	1.3	-25	39*	-14
COCCNC(=O)c1cc(-c2cccnc2)nc2ccc(S(=O)(=O)N3CCCCCC3)cc12	0.75	2	102	-19
NC(=O)C1CCN(C(=O)Nc2cccc(Cl)c2)CC1	-0.5	3	98	-4
N#Cc1sccc1CSc1ccc(Cl)cc1	0.8	x	x	x
CC(C)(C)Sc1ccc(SC#N)s1	0.75	-32	95	81*
NC1=NC(=Nc2ccccc2)c2ccccc21	0	x	100	3
O=C(OCC(=O)N1CCC(c2ccccc2)=N1)c1cc(=O)[nH]c2ccccc12	0.05	5	103	30
Clc1nc(Nc2ccccc2)sc1/C=N/n1cnnc1	-0.3	-12	46	62
SMILES	AID504770	MenB inh	PV pol inh	Mtb MbtI inh
c1ccc(Oc2nnc(-c3ccccc3)c3ccccc23)cc1	-0.6	0	103	x
N#Cc1ccccc1N1C(=O)C=CC1=O	-3.5*	x	x	x
COc1ccccc1NC(=O)NCc1nc2nc(C)cc(C)n2n1	0.2	-20	105	-7
O=C(CC1(c2ccc(Cl)cc2)C(=O)c2ccccc2C1=O)N1CCOCC1	-0.95	-35	104	-8
Cc1ccc(C(=S)N2CCOCC2)cc1	0	1	98	97*
CNC(=O)c1sc(=S)n(-c2ccccc2)c1N	1	-14	100	66*
O=C(CSc1ccc2nc(-c3ccccc3)cn2n1)Nc1ccccc1	x	x	87*	x
Cc1ccc(CNC(=O)CN2NS(=O)(=O)c3ccccc3C2=O)cc1	-0.1	-8	100	91*
CCNc1nc(NCC)nc(NCCO)n1	-0.45	32*	99	-14
S=C=NCCn1ccc2ccccc21	-3.8*	-77	102	93*
Cc1cc(C)n(C(=O)C(C)NC(=O)c2ccccc2)n1 (stereo unspecified)	0.1	23*	104	x
O=C(Nc1ccccc1)c1nnn(Cc2ccccc2)c1NC(=O)C(F)(F)F	-1.1	-14	89*	x
CC(C)N(C(=O)CSc1ccc(Cl)c(Cl)c1)C(C)C	2	x	x	x
O=C(Cc1nc2ccccc2[nH]1)c1cccs1	-1.7	x	22*	5
CCc1ccc(NC(=S)N(CCCN2CCCC2)Cc2ccco2)cc1	x	x	x	4
NCc1ccc(C(=O)O)o1	0.75	-22	100	-7
C[N+]1(C)C2CCC1CC(OC(=O)C(CO)c1ccccc1)C2 (stereo unspecified)	0.95	9	104	65*!
CS(=O)(=O)c1nc(-c2ccc(Br)cc2)n[nH]1	-0.55	15	100	90*
O=C(Nc1ccc2[nH]c(=O)[nH]c2c1)c1ccccc1Br	0.7	19	103	7
CCOC(=O)c1c(NC(=O)c2cc(-c3ccc(Br)cc3)on2)sc(C)c1C	x	x	89*	x
Cc1onc(-c2ccccc2Cl)c1C(=O)N(CC(C)C)CC(C)C	0	3	100	-1
O=C1CC2CCC(CN1)N2CC(=O)Nc1ccc(F)cc1 (stereo unspecified)	1.3	-26	101	-9
S=C(c1ccc(-c2ccc(Cl)cc2)o1)N1CCOCC1	-1.3	-30	99	77*
CN1/C(=N\N)c2cccc3cccc1c23	1.2	-104	112	18
COc1ccc(CN2CCc3c([nH]c4ccccc34)C2)cc1	-0.5	-13	99	-17
SMILES	AID504770	MenB inh	PV pol inh	Mtb MbtI inh
O=C1C=CC(=O)N1c1ccccc1OC(F)(F)F	-0.3	x	x	x
O=C1C(Sc2ncn[nH]2)=C/C(=N/S(=O)(=O)c2cccs2)c2ccccc21	0.45	-30	87*	90
CCN(CC)c1ccc(/C=C2\NC(=S)NC2=O)cc1	0.3	-57	154	17
CCC(C)NS(=O)(=O)c1ccc(S(=O)(=O)N(Cc2ccc(C)o2)C2CCCC2)cc1 (stereo unspecified)	0.9	33*	102	-2
CC(=O)Nc1ccc(C(=O)Nc2ccc(C)cc2)cc1	1.3	-11	100	11
COc1cc(/C=N/N=C2/C(=O)Nc3ccccc32)ccc1OCC(=O)N1CCOCC1	0.6	-10	99	3
O=C(O)C1C2C=CC(C2)C1C(=O)Nc1cccc(Br)c1 (stereo unspecified)	0	26*	97	-3
COC(=O)c1c(-c2cccs2)csc1NC(=O)COc1ccc(C(C)(C)C)cc1	x	x	80*	x
CC(C)Cc1ccc([C@H](C)C(=O)O)cc1	x	-8	99	x
O=C(O)c1cc2ccccc2nc1Cl	-0.4	-6	76*	17
Cc1oc2c(c1C(=O)O)C(=O)c1ccccc1C2=O	2.4	-13	66*	-3
O=C1C=C2N(c3ccccc3)CCOC2(O)c2ccccc21 (stereo unspecified)	-1.6	-48	37*	x
COc1ccc(Cl)cc1NC(=O)c1sc(=S)n(C)c1N	-0.35	-24	72*	88*
